Records with an inconclusive call do not appear. Unmarked numbers belong to inactive results. The source made the active and inactive calls. Calls follow the shape of the dose curve; as a rule, active = well fitted inhibition curve with a large enough effect; inconclusive = small, poorly fitted or top-dose-only effect; inactive = no such curve, though single readings can be large or run the other way.
% is scaled to controls: 0 for no effect and ±100 for the full control effect; potency is read from the fitted curve at half-maximal effect.

The experiment can be described thus: qHTS to identify inhibitors of the type 1 interferon - major histocompatibility complex class I in skeletal muscle: Secondary screen by immunofluorescence. Also: nearly all actives have a fitted effect of over 70% in size.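 As to activity change, negative = inhibition: digitonin at 100 µM served as the cytotoxic control.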 The following applies: C25cl48 myoblasts, IFN-b induced HLA-ABC immunofluorescence, 24 h; series mostly up to 49.8 µM; activity change, negative = inhibition: at the top concentration. Put shortly: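 HLA-ABC immunofluorescence, with nuclear and cell-body stains, was quantified by laser scanning cytometry. Read-out followed 24 h of IFN-beta (4.0 ng/ml) stimulation of C25cl48 human myoblasts with compounds titrated 1:3 over 11 points from 50 uM, with ruxolitinib as inhibitor control.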
(Quantitative high-throughput screening tests each substance at several concentrations.)
As for `Cc1ccc(NC(=O)NCc2ccc3c(c2)CN(C2CCC(=O)NC2=O)C3=O)cc1Cl` (configuration not stated), the Potency was 8.1 nM (active).

On to `CC(C)c1c(-c2ccccc2)nc2c(C#N)c[nH]n2c1=O`, for which the “activity change, negative = inhibition” value is -25.8%.

For `C1=C/COCc2cc(ccc2OCCN2CCCC2)Nc2nccc(n2)-c2cccc(c2)COC/1`, the Potency was 1290 nM (active).

Turning to `O=C1Nc2nc(-c3c(O)cccc3OCC3CC3)cc([C@@H]3CCCNC3)c2CO1`, the Potency was 4580 nM (active).

For the molecule `CN(C)c1ccc(C(=O)NCCCCCCC(=O)NO)cc1`, the Potency was 647 nM (active).

For the molecule `CO[C@H]1C(=O)[C@]2(C)[C@@H](OC)C[C@H]3OC[C@@]3(OC(C)=O)[C@H]2[C@H](OC(=O)c2ccccc2)[C@]2(O)C[C@H](OC(=O)[C@H](O)[C@@H](NC(=O)OC(C)(C)C)c3ccccc3)C(C)=C1C2(C)C`, the “activity change, negative = inhibition” value was 2.93%.

`CO[C@@H]1[C@@H](O)[C@H](O)[C@@H](n2c3c(Cl)cccc3c3c4c(c5c6cccc(Cl)c6[nH]c5c32)C(=O)NC4=O)O[C@H]1CO`: the “activity change, negative = inhibition” value was 2.3%.

As for `O=C1NCCc2[nH]c(-c3ccncc3)cc21`, the Potency was 2570 nM (active).

With `CC[C@@]1(O)C(=O)OCc2c1cc1n(c2=O)Cc2cc3cc(O)ccc3nc2-1`, the Potency was 1620 nM (active).

Turning to `O=c1[nH]c2cc(Cl)ccc2c(O)c1-c1ccc(Oc2ccccc2)cc1`, the “activity change, negative = inhibition” value was -1.08%.

For the molecule `CN(c1ncccc1CNc1nc(Nc2ccc3c(c2)CC(=O)N3)ncc1C(F)(F)F)S(C)(=O)=O`, the Potency was 5760 nM (active).

Consider `Cc1cc(Nc2cc(NC(=O)c3c(Cl)cccc3Cl)ccn2)nc(N)n1`, for which the Potency was 2050 nM (active).

Consider `CC(=O)c1cnc2ccc(-c3cc(Cl)c(O)c(Cl)c3)nc2c1NC1CCC(CN(C)C)CC1` (configuration not stated), for which the Potency is 45.8 nM (active).

As to `CCC(=C/[C@H](C)C/C=C/C(C)=C/[C@@H](C)C(=O)[C@@H](C)[C@H](O)[C@@H](C)C/C(C)=C/C(=O)O)/C=C/[C@@H]1OC(=O)C=C[C@@H]1C`, the “activity change, negative = inhibition” value is -89.2%.

On to `CC(C)c1cnn2c(NCc3ccccc3)cc(N[C@@H](CO)[C@H](O)CO)nc12`, for which the Potency is 914 nM (active).

On to `CC[C@]1(O)C[C@H]2CN(CCc3c([nH]c4ccccc34)[C@@](C(=O)OC)(c3cc4c(cc3OC)N(C=O)[C@H]3[C@@](O)(C(=O)OC)[C@H](OC(C)=O)[C@]5(CC)C=CCN6CC[C@]43[C@@H]65)C2)C1`, for which the “activity change, negative = inhibition” value is 3.61%.

As for `N#CCNC(=O)c1ccc(-c2ccnc(Nc3ccc(N4CCOCC4)cc3)n2)cc1`, the Potency is 1620 nM (active).

For the molecule `C[C@]12C=CC(=O)C=C1CC[C@H]1[C@@H]3C[C@@H](O)[C@](O)(C(=O)CO)[C@@]3(C)C[C@H](O)[C@@]12F`, the “activity change, negative = inhibition” value is -12.7%.

As for `COC1CC(C(=O)c2ccc3c(N)ncc(-c4ccc(-c5cnn(C)c5)cc4)c3n2)C1` (configuration not stated), the “activity change, negative = inhibition” value is 5.32%.

On to `CCS(=O)(=O)N1CCN(c2ccc(Nc3ncc(C(N)=O)c(NC4CC4)n3)cc2)CC1`, for which the Potency was 1290 nM (active).

As for `COCCN1CCN(Cc2ccc(-c3n[nH]c4c3C(=O)c3c(NC(=O)NN5CCOCC5)cccc3-4)cc2)CC1`, the Potency is 51.4 nM (active).

Consider `CCCOc1ccc2nc(NC(=O)OC)[nH]c2c1`, for which the “activity change, negative = inhibition” value was 1.06%.

For the molecule `O=C(/C=C/C#Cc1cccc(NS(=O)(=O)c2ccccc2)c1)NO`, the Potency is 1450 nM (active).

In the case of `Cc1ncsc1-c1ccc([C@H](C)NC(=O)[C@@H]2C[C@@H](O)CN2C(=O)[C@@H](NC(=O)COCCCOCCNC(=O)C[C@@H]2N=C(c3ccc(Cl)cc3)c3c(sc(C)c3C)-n3c(C)nnc32)C(C)(C)C)cc1`, the Potency was 145 nM (active).

On to `C=CC(=O)N1CCc2ccc(-n3c(=O)ccc4cnc5ccc(-c6cnn(C)c6)cc5c43)cc21`, for which the Potency was 2890 nM (active).

With `Cn1cc(-c2ccc(-c3cncc(Cl)c3N3CCC4(CCNC4=O)CC3)cc2)cn1`, the “activity change, negative = inhibition” value is -43.2%.

In the case of `CN(Cc1ccc(/C=C/C(=O)NO)cc1)CC12CC3CC(CC(C3)C1)C2`, the Potency is 72.6 nM (active).

As for `C=CC(=O)N1CC/C(=C\c2ccc(F)c([N+](=O)[O-])c2)C(=O)/C(=C/c2ccc(F)c([N+](=O)[O-])c2)C1`, the Potency is 182 nM (active).

As to `COc1cccc2c1C(=O)c1c(O)c3c(c(O)c1C2=O)C[C@@](O)(/C(CO)=N/NC(=O)CCCCCN1C(=O)C=CC1=O)C[C@@H]3O[C@H]1C[C@H](N)[C@H](O)[C@H](C)O1`, the Potency was 1020 nM (active).

With `CC(C)(C)c1cnc(CSc2cnc(NC(=O)C3CCNCC3)s2)o1`, the Potency is 289 nM (active).

In the case of `CC(=O)NCC(=O)N1[C@@H]2CC[C@H]1c1ccc(Nc3ncc(C(F)(F)F)c(NC4CCC4)n3)cc12`, the Potency is 14500 nM (active).

`CN1C/C=C/CCOc2cccc(c2)-c2ccnc(n2)Nc2cccc(c2)C1`: the Potency is 115 nM (active).

For `CC[C@@]1(O)C(=O)OCc2c1cc1n(c2=O)Cc2cc3c(CN(C)C)c(O)ccc3nc2-1`, the Potency is 7260 nM (active).

As to `Nc1ccccc1NC(=O)c1ccc(CNc2nccc(-c3cccnc3)n2)cc1`, the Potency is 3240 nM (active).

Take `CC1(COc2ccc3c(c2)ncn3-c2ccc3cccc(N4CCC(N)CC4)c3n2)COC1`: the Potency was 5140 nM (active).

Take `N#CC[C@H](C1CCCC1)n1cc(-c2ncnc3[nH]ccc23)cn1`: the Potency is 458 nM (active).

As to `C[C@H](NC(=O)/C(C#N)=C/c1cccc(Br)n1)c1ccccc1`, the Potency is 20500 nM (active).

Source of the values: PubChem BioAssay AID1347414 (National Center for Advancing Translational Sciences (NCATS), 2020).
